Assay results published in PubChem BioAssay AID686979 (National Center for Advancing Translational Sciences (NCATS), 2013).
About 50,000 (12%) of roughly 420,000 compounds were called active. Entries that show only a call come without a potency. Not shown: some 26% with an inconclusive outcome. This is one part of a sample in which actives are shown more often than they occur. The call rests on the fitted dose curve; in most records, active means well fitted inhibition curve with a large enough effect; inconclusive means small, poorly fitted or top-dose-only effect; inactive means flat fitted curve, though single readings scatter.

Assay: qHTS for Inhibitors of human tyrosyl-DNA phosphodiesterase 1 (TDP1): qHTS in cells in presence of CPT; further: nearly all actives have a fitted effect of over 55% in size
Details: chicken DT40 Tdp1-/-;hTDP1 cells + 20 nM CPT, ATP luminescence, 48 h; series mostly up to 46.2 µM
Summary of the method: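 Chicken DT40 Tdp1-/- cells complemented with human TDP1, 400 cells/well, exposed to compounds plus 20 nM camptothecin for at least 48 h at 37 C; viability read as ATP content by CellTiter-Glo luminescence.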
Potency means the concentration at half of the fitted maximal effect.

Row | Structure (SMILES) | Potency
1 | Cc1noc(C)c1C(=O)NCCc1ccc(S(N)(=O)=O)cc1 | inactive
2 | Cc1ccc(Cc2nnc(SCC(=O)Nc3ccccc3C)[nH]c2=O)cc1 | inactive
3 | Nn1c(SCC(=O)NC2CCCC2)nnc1-c1ccccc1F | inactive
4 | CCOC(=O)c1sc2nc(C)nc(Nc3ccc(OC)c(OC)c3)c2c1C | inactive
5 | Cc1nc2ccccc2n1CC(=O)N/N=C/c1cccs1 | inactive
6 | O=C(COc1ccccc1[N+](=O)[O-])N/N=C/c1ccc[nH]1 | inactive
7 | CC(=O)c1ccc(S(=O)(=O)NCCC(=O)N2CCN(c3ccccn3)CC2)cc1 | inactive
8 | COc1ccc(Nc2cc(C)nc(-n3nc(C)cc3C)n2)cc1 | 0.517 µM (active)
9 | COc1ccccc1CN1CCCC(N2CCN(c3ccc(F)cc3)CC2)C1 (stereo unspecified) | inactive
10 | COc1ccc(CCNC(=O)c2ccc(CSCc3ccc(C)cc3)o2)cc1OC | 14.6 µM (active)
11 | COc1ccc(-n2c(SCC(=O)NCc3cccs3)nnc2-c2ccoc2C)cc1 | inactive
12 | CCCc1cc(C(=O)Nc2ccc(C(=O)OC)cc2)cs1 | inactive
13 | Cc1cc(OC(C)C(=O)NC2CC(C)(C)NC(C)(C)C2)c2c(C)cc(=O)oc2c1 (stereo unspecified) | inactive
14 | CC[C@@H]1CCCCc2ccccc2[C@@H](C(=O)C[C@H](O)CC(C)=O)OC1=O | inactive
15 | COc1cc(OC)c(NC(=O)Cc2ccc(-n3c(C)nc4cccnc43)cc2)cc1Cl | 23.1 µM (active)
16 | Cc1cc(C)n2nc(SCC(N)=O)nc2n1 | inactive
17 | CCC(C)CN1CCC(CO)(Cc2ccccc2Cl)CC1 (stereo unspecified) | inactive
18 | O=C(COC(=O)c1cnccn1)Nc1ccc(Cl)cc1C(F)(F)F | inactive
19 | CCOC(=O)N1CCN(C(=S)Nc2ccc(C)cc2C)CC1 | inactive
20 | CC1Cc2ccccc2N1S(=O)(=O)c1cccc(C(=O)OCC(=O)N2CCOCC2)c1 (stereo unspecified) | inactive
21 | CCOc1ccc(C(=O)Nc2ccc(S(=O)(=O)NCC3CCCO3)cc2)cc1OCC (stereo unspecified) | inactive

Row | Structure (SMILES) | Potency
22 | CSc1ncnc2c1ncn2CCCNCc1cccs1 | inactive
23 | CCC(C(=O)NC1CCCC1)N(C(=O)Cn1nnc(-c2ccc(C)o2)n1)c1ccc(OC)c(OC)c1 (stereo unspecified) | inactive
24 | Cc1ccc(-c2csc(C(C#N)=C(O)CN3CCN(C(=O)c4ccco4)CC3)n2)cc1 | inactive
25 | Cc1ccc(-c2nnc3c4ccccc4c(C)nn23)cc1NC(=O)c1cccc(Br)c1 | inactive
26 | Cc1ccc(C(=O)Nc2c(C#N)c(C)c(C)n2Cc2ccccc2)cc1 | 25.9 µM (active)
27 | CCc1cc(-c2n[nH]c(=S)n2CC(C)C)cs1 | inactive
28 | c1ccc2c(c1)CSc1sccc1C2=C1CCNCC1 | 20.6 µM (active)
29 | C[C@H]1CN([C@@H](C)CO)C(=O)CCCn2nncc2CO[C@@H]1CN(C)S(=O)(=O)c1cccc(C#N)c1 | inactive
30 | CC(C)C[C@H](NC(=O)N1CC(=O)Nc2ccccc21)C(=O)N[C@H](Cc1ccccc1)C(=O)O | inactive
31 | O=C(C[C@H]1C[C@@H]2c3cc(NC(=O)C4CCC4)ccc3O[C@@H]2[C@H](CO)O1)NC1CCCCC1 | inactive
32 | COc1ccc(SC[C@H](Cc2ccccc2)N2CCN(CCc3ccccc3)CCC2=O)cc1 | 23.1 µM (active)
33 | O=c1c(NCc2cccs2)nccn1-c1ccccc1 | inactive
34 | COC(=O)[C@]12CCCCC=C1N(Cc1ccc3c(c1)OCO3)C(=O)[C@H](CC(=O)N1CCOCC1)C2 | inactive
35 | CC(C)=C(NC(=O)c1ccco1)C(=O)NCCc1nc2ccccc2[nH]1 | inactive
36 | Cn1nnc2cc(C(=O)NCCC3=CCCCC3)ccc21 | inactive
37 | CCN(CC)CCNCc1ccc(OCc2ccc(Cl)nc2)c(OC)c1 | inactive
38 | CC(=O)c1cccc(NC(=S)N2CCCC2)c1 | inactive
39 | CC(C)c1nc(SCC(=O)NC(=O)NC(C)(C)C)n[nH]1 | inactive
40 | CC(=O)NC1=NN(C(C)=O)C(C)(c2ccc(Cl)s2)S1 (stereo unspecified) | 6.51 µM (active)
41 | Cc1ccc(-c2c[n+](CC(=O)Nc3ccccc3)c3n2CCC3)cc1 | 11.6 µM (active)
42 | COc1cccc(NC(=O)CN(C)C(=O)CSCc2nc3scc(-c4cccs4)c3c(=O)[nH]2)c1 | inactive

Row | Structure (SMILES) | Potency
43 | O=C(Nc1ccc(S(=O)(=O)Nc2nccs2)cc1)c1cccc(S(=O)(=O)N2CCOCC2)c1 | inactive
44 | CCCNC(=O)c1cc(C2CCCCN2S(=O)(=O)c2cn(C)cn2)on1 (stereo unspecified) | inactive
45 | COC(=O)c1cccc(NC(=O)c2cccc(N3C(=O)CCC3=O)c2)c1 | inactive
46 | COc1ccc2[nH]c3nc(SCC(=O)NC4CC4)nnc3c2c1 | inactive
47 | COc1ccc(CCNC(=O)C2CCCN(S(=O)(=O)c3ccc(OC)cc3)C2)cc1 (stereo unspecified) | inactive
48 | COc1ccc(-n2c(-c3ccc(Cl)cc3)n[nH]c2=S)c(OC)c1 | inactive
49 | OC(CNC1CCCC1)COc1ccc(F)cc1 (stereo unspecified) | inactive
50 | CCC(=O)c1ccc(OCC(O)CN2CC(C)OC(C)C2)cc1 (stereo unspecified) | inactive
51 | CCOc1ccc(CNC(=O)c2ccc3nc(CC)c(CC)nc3c2)cc1OC | inactive
52 | Cc1ccc(OCCOCCOc2ccc(Br)cc2/C=N\NC(=O)c2ccncc2)cc1 | 18.4 µM (active)
53 | CCOC(=O)C(NC(=O)CC(C)C)(Nc1sc2c(c1C(N)=O)CCCC2)C(F)(F)F (stereo unspecified) | inactive
54 | COc1cc(CNCc2ccc3c(c2)OCO3)c([N+](=O)[O-])cc1OC | inactive
55 | O=C(Cn1cc(C(=O)C2CC2)c2ccccc21)Nc1ccccc1Cl | inactive
56 | CCc1nc2c(=O)[nH]cnc2o1 | inactive
57 | CCOc1ccc(N(CC(=O)NCCc2ccc(OC)cc2)S(C)(=O)=O)cc1 | inactive
58 | CC(=O)Nc1ccc(/C=N/Nc2ccc(C(=O)c3c(C)cc4ccccn34)cc2[N+](=O)[O-])cc1 | 18.4 µM (active)
59 | COc1cccc(CCNC(=O)COc2cccc3c2OC(C)(C)C3)c1 | inactive
60 | CCOc1ccccc1C(=O)Nc1ccc2c(c1)N(C)C(=O)c1ccccc1S2 | 4.61 µM (active)
61 | COc1ccc(Nc2oc(-c3ccccc3Cl)nc2C#N)cc1 | 2.91 µM (active)
